Source: PubChem BioAssay AID1159580 (chemical genetic matrix, 2015)
The campaign covered roughly 5,500 compounds. About 2,000 (36%) were called active. Not shown: some 18% with an inconclusive outcome. Rule as the data show it: active = normalized growth mostly below about 0.91 (no sharp cut-off); inconclusive = no clear call, values can overlap the other calls; inactive = mostly above about 0.92. The list shows a part of the results.

Experiment: chemical genetic growth profiling, strain panel (AID 1159580);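 also: tested at 20 µM; growth read once vehicle control cultures reached saturation at 30 °C; 1 = growth at the plate median or of vehicle wells; lower values mean less growth of the strain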
Details: S. cerevisiae deletion strains, growth OD

Measured: normalized growth

C=C(C)C1Cc2c(ccc3c2OC2COc4cc(OC)c(OC)cc4C2C3=O)O1 (stereo unspecified)
inactive: locus YAL040C, strain CLN3, hits give low values 1.07 | locus YCL061C, strain MRC1 (second series), hits give low values 0.98 | locus YDR363W, strain ESC2, hits give low values 0.99 | locus YER002W, strain NOP16, hits give low values 0.992 | locus YNL153C, strain GIM3, hits give low values 0.942 | locus YNL175C, strain NOP13, hits give low values 0.955 | locus YNL197C, strain WHI3, hits give low values 0.979 | locus YNL224C, strain SQS1, hits give low values 0.964 | locus YNL322C, strain KRE1, hits give low values 0.98 | locus YOR083W, strain WHI5 (second series), hits give low values 0.958 | locus YPL055C, strain LGE1, hits give low values 1.01
